# From PubChem BioAssay
# Biological target: Torsin-1A (Homo sapiens) (UniProt O14656)
# Test: small-molecule binders of mutant TOR1A in lysate, primary screen, cell lysate, small-molecule microarray, COS7 lysate, 635/667 nm fluorescence (AID 1150);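 also: score pools 667 nm emission and signal to noise measuring lysate protein binding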
# Details: COS7 hTOR1A mutant lysate, 635 nm fluorescence, higher = more signal
# Torsin-1A (Homo sapiens), sequence (O14656 whole entry, looked up): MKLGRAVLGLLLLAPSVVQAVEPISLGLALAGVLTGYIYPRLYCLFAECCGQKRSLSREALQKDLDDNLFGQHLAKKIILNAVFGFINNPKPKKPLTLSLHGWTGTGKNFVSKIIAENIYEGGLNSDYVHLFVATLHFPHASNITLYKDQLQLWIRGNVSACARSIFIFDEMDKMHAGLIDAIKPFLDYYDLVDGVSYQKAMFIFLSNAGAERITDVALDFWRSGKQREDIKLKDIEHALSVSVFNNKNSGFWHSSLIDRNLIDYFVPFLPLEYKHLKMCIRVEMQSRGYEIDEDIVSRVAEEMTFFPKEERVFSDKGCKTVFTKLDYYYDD
row,SMILES,composite z-score
1,O=C(NCC(O)CO)[C@]1(Cc2ccccc2)N=C(c2ccc(OCCCO)cc2)O[C@@H]1c1ccccc1 (stereo not given in full),1.81
2,O=C(CS)NCCCCCNC(=O)[C@H]1C[C@H]2C(=O)N3CCC[C@H]3C(=O)N2[C@H]1c1ccc(O)cc1,0.0883
3,COc1cccc([C@H]2N[C@H](C(=O)O)CC[C@@H]2C)c1,0.403
4,CC(C)[Si]1(C(C)C)O[C@@H](c2ccccc2)c2cc(C3CC3)nc(-c3ccc(Oc4ccccc4)cc3)c21,-0.0373
5,CC(=O)Nc1ccc([C@H]2[C@H](C)CC[C@H]3C(=O)N4[C@@H](CC[C@@H](C)[C@@H]4c4ccc(NC(C)=O)cc4)C(=O)N32)cc1,0.283
6,COc1cc2c(cc1OC)CN(C(=O)[C@@H]1[C@H]3C(=O)O[C@H](c4ccccc4)[C@H](c4ccccc4)N3[C@H](c3ccccc3OCCO)[C@@]13C(=O)Nc1ccccc13)CC2,0.701
7,[N-]=[N+]=NCc1ccccc1C[C@@]1(C(=O)N2CCOCC2)N=C(c2ccc(OCCCO)cc2)O[C@@H]1c1ccccc1N=[N+]=[N-],0.987
8,C=CC[C@]1(C(=O)OC)N=C(c2ccc(OCCCO)cc2)O[C@H]1c1ccccc1CN=[N+]=[N-],-0.0021
9,CO[C@]12C=C(Br)[C@@H](C[C@@H]1c1ccccc1)[C@@]1(CO1)C2=O,0.309
10,C[C@]1(C(=O)NCc2ccccc2)c2ccccc2C(=O)N(Cc2cc(C(F)(F)F)cc(C(F)(F)F)c2)[C@H]1c1ccc(CO)cc1,0.334
